The values below come from PubChem BioAssay (NCI).

Structures are written as SMILES. Compounds without any hit were thinned out: in the full panel of roughly 79,000, 15% have a hit. Unmarked numbers belong to inactive results. Calls of active or inactive are those of the source. Rule as the data show it: active = growth inhibition above about 70%; inactive = the rest.

Experiment [1] can be described thus: NCI Yeast Anticancer Drug Screen. Data for the rad50 strain (AID 155).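 Also: 0% = growth of vehicle-only cultures of the same strain.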 The conditions noted are these: S. cerevisiae rad50 strain growth inhibition, stronger effect = higher value. The procedure, abridged: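 DNA repair mutant yeast, compound exposure, growth read-out; inhibition is taken relative to vehicle.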
Experiment [2] in a line: NCI Yeast Anticancer Drug Screen. Data for the mec2-1 strain (AID 157). To be noted: S. cerevisiae mec2-1 strain, stronger effect = higher value. In outline:
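Strain: mec2-1 (DNA repair/cell cycle alteration). Compound exposure, then growth measured; inhibition expressed relative to vehicle.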

A short description of experiment [3]: NCI Yeast Anticancer Drug Screen. Data for the sgs1 mgt1 strain (AID 161).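 Also: 0% = growth of cultures given vehicle only.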 To be noted: S. cerevisiae sgs1 mgt1 strain, stronger effect = higher value. The procedure, abridged: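 Genetically altered yeast, compound exposure, growth inhibition relative to vehicle.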
Experiment [4] is described as follows: NCI Yeast Anticancer Drug Screen. Data for the cln2 rad14 strain (AID 165).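 Also: 0% = growth equal to vehicle treated cultures.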 To be noted: S. cerevisiae cln2 rad14 strain, stronger effect = higher value. In outline: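 Compounds are applied to the cln2 rad14 yeast strain, and growth is then compared with that of vehicle-treated cultures to give inhibition.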
Experiment [5] is described as follows: NCI Yeast Anticancer Drug Screen. Data for the bub3 strain (AID 167). To be noted: S. cerevisiae bub3 mutant strain, stronger effect = higher value. In outline:
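In this screen, a yeast mutant lacking normal mitotic checkpoint function is challenged with compound. Relative growth versus vehicle gives the inhibition value.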

Experiment [6] in a line: NCI Yeast Anticancer Drug Screen. Data for the mlh1 rad18 strain (AID 175). To be noted: S. cerevisiae mlh1 rad18 strain growth inhibition, stronger effect = higher value. The procedure, abridged: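 Read-out is yeast growth inhibition, calculated against vehicle-only controls. The compound was applied to a strain engineered with DNA damage repair alterations.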
The mark [7] stands for this setting: at 5.0 µM (retest, dose inferred, filed as 0.5).
Where [8] appears, read: at 50.0 µM (retest, dose inferred, filed as 5.0).

As to `Cc1cc(Cl)cc2c1NC(=O)C2(O)C(C)C(=O)c1ccc(Cl)cc1` (stereo not given), the growth inhibition in experiment [1] (setting [7]) is -2%; in experiment [1] (setting [8]), 63%; in experiment [1] (at 50.0 µM), 99.4% (active); in experiment [2] (setting [7]) it was -1%; in experiment [2] (setting [8]) it was 71% (active); in experiment [2] (at 50.0 µM), 98.5% (active). Further, the growth inhibition is 11% in experiment [3] (setting [7]); 77% (active) in experiment [3] (setting [8]); 99.5% (active) in experiment [3] (at 50.0 µM); -1% in experiment [4] (setting [7]); 99% (active) in experiment [4] (setting [8]); 99.1% (active) in experiment [4] (at 50.0 µM). The growth inhibition is -4% in experiment [5] (setting [7]); 99% (active) in experiment [5] (setting [8]); 99.5% (active) in experiment [5] (at 50.0 µM); -5% in experiment [6] (setting [7]); 77% (active) in experiment [6] (setting [8]); 98.8% (active) in experiment [6] (at 50.0 µM).
Consider `O=c1c(SSc2coc3ccccc3c2=O)coc2ccccc12`, for which the growth inhibition in experiment [1] (setting [7]) is 22%; in experiment [1] (setting [8]), 99% (active); in experiment [1] (at 50.0 µM) it was 94.4% (active); in experiment [2] (setting [7]) it was 27%; in experiment [2] (setting [8]), 96% (active); in experiment [2] (at 50.0 µM), 96.3% (active). Besides, the growth inhibition was 27% in experiment [3] (setting [7]); 98% (active) in experiment [3] (setting [8]); 87.5% (active) in experiment [3] (at 50.0 µM); 42% in experiment [4] (setting [7]); 94% (active) in experiment [4] (setting [8]); 91.3% (active) in experiment [4] (at 50.0 µM). Moreover, the growth inhibition in experiment [5] (setting [7]) is 13%; in experiment [5] (setting [8]), 94% (active); in experiment [5] (at 50.0 µM) it was 71.9% (active); in experiment [6] (setting [7]), 17%; in experiment [6] (setting [8]), 97% (active); in experiment [6] (at 50.0 µM) it was 93.5% (active).
Regarding `CCCN(Cc1ccccc1)S(=O)(=O)c1ccc(C)cc1`, the growth inhibition was -4% in experiment [1] (setting [7]); 95% (active) in experiment [1] (setting [8]); -14.1% in experiment [1] (at 50.0 µM); -4% in experiment [2] (setting [7]); 97% (active) in experiment [2] (setting [8]); -3.65% in experiment [2] (at 50.0 µM). In addition, the growth inhibition in experiment [3] (setting [7]) was -5%; in experiment [3] (setting [8]), 95% (active); in experiment [3] (at 50.0 µM), 16%; in experiment [4] (setting [7]), -6%; in experiment [4] (setting [8]) it was 93% (active); in experiment [4] (at 50.0 µM) it was -19.5%. Besides, the growth inhibition in experiment [5] (setting [7]) was 7%; in experiment [5] (setting [8]), 96% (active); in experiment [5] (at 50.0 µM) it was 63.7%; in experiment [6] (setting [7]), -5%; in experiment [6] (setting [8]) it was 96% (active); in experiment [6] (at 50.0 µM) it was -7.75%.
For the compound `OC(CC(O)(C(F)(F)Cl)C(F)(F)Cl)c1ccccc1` (stereo not given), the growth inhibition in experiment [1] (setting [7]) is 31%; in experiment [1] (setting [8]) it was 66%; in experiment [1] (at 50.0 µM), 88.1% (active); in experiment [2] (setting [7]) it was 10%; in experiment [2] (setting [8]) it was 62%; in experiment [2] (at 50.0 µM), 90.7% (active). Further, the growth inhibition was 42% in experiment [3] (setting [7]); 72% (active) in experiment [3] (setting [8]); 92.1% (active) in experiment [3] (at 50.0 µM); 35% in experiment [4] (setting [7]); 58% in experiment [4] (setting [8]); 85.8% (active) in experiment [4] (at 50.0 µM). The growth inhibition in experiment [5] (setting [7]) was 37%; in experiment [5] (setting [8]) it was 69%; in experiment [5] (at 50.0 µM), 88.6% (active); in experiment [6] (setting [7]), 26%; in experiment [6] (setting [8]), 59%; in experiment [6] (at 50.0 µM), 89.3% (active).
With `CCCN1CCN(c2ccc([N+](=O)[O-])c3no[n+]([O-])c23)CC1`, the growth inhibition was 97% (active) in experiment [1] (setting [7]); 99% (active) in experiment [1] (setting [8]); 89% (active) in experiment [1] (at 50.0 µM); 97% (active) in experiment [2] (setting [7]); 99% (active) in experiment [2] (setting [8]); 93.3% (active) in experiment [2] (at 50.0 µM). In addition, the growth inhibition in experiment [3] (setting [7]) is 92% (active); in experiment [3] (setting [8]), 99% (active); in experiment [3] (at 50.0 µM) it was 89.5% (active); in experiment [4] (setting [7]) it was 52%; in experiment [4] (setting [8]), 99% (active); in experiment [4] (at 50.0 µM), 80.3% (active). Also, the growth inhibition is 58% in experiment [5] (setting [7]); 98% (active) in experiment [5] (setting [8]); 90.2% (active) in experiment [5] (at 50.0 µM); 97% (active) in experiment [6] (setting [7]); 99% (active) in experiment [6] (setting [8]); 88.6% (active) in experiment [6] (at 50.0 µM).
For the compound `Cc1nc2[nH]cc(C)c2c(=O)[nH]1`, the growth inhibition is 6% in experiment [1] (setting [7]); -11% in experiment [1] (setting [8]); -24.8% in experiment [1] (at 50.0 µM); -4% in experiment [2] (setting [7]); -14% in experiment [2] (setting [8]); -2.25% in experiment [2] (at 50.0 µM). The growth inhibition in experiment [3] (setting [7]) is -1%; in experiment [3] (setting [8]), -7%; in experiment [3] (at 50.0 µM), 4.1%; in experiment [4] (setting [7]), -11%; in experiment [4] (setting [8]) it was -4%; in experiment [4] (at 50.0 µM), 35.1%. Moreover, the growth inhibition in experiment [5] (setting [7]) was 2%; in experiment [5] (setting [8]), -15%; in experiment [5] (at 50.0 µM), 4.6%; in experiment [6] (setting [7]) it was -10%; in experiment [6] (setting [8]), -14%; in experiment [6] (at 50.0 µM) it was -8.2%.
Turning to `Cc1cc(C)cc([C@H](C)N=Cc2cc(Br)ccc2O)c1`, the growth inhibition was 11% in experiment [1] (setting [7]); 95% (active) in experiment [1] (setting [8]); 96% (active) in experiment [1] (at 50.0 µM); -14% in experiment [2] (setting [7]); 95% (active) in experiment [2] (setting [8]); 95.8% (active) in experiment [2] (at 50.0 µM). Moreover, the growth inhibition is -1% in experiment [3] (setting [7]); 87% (active) in experiment [3] (setting [8]); 89.9% (active) in experiment [3] (at 50.0 µM); -4% in experiment [4] (setting [7]); 96% (active) in experiment [4] (setting [8]); 86.3% (active) in experiment [4] (at 50.0 µM). Also, the growth inhibition in experiment [5] (setting [7]) is -10%; in experiment [5] (setting [8]), 98% (active); in experiment [5] (at 50.0 µM), 95.2% (active); in experiment [6] (setting [7]) it was 2%; in experiment [6] (setting [8]), 96% (active); in experiment [6] (at 50.0 µM), 97.5% (active).
As for `C(CCCCCN1CCCCC1)CCCCN1CCCCC1`, the growth inhibition is -14% in experiment [1] (setting [7]); -9% in experiment [1] (setting [8]); -2.7% in experiment [1] (at 50.0 µM); -20% in experiment [2] (setting [7]); -8% in experiment [2] (setting [8]); 5.4% in experiment [2] (at 50.0 µM). Further, the growth inhibition in experiment [3] (setting [7]) is 3%; in experiment [3] (setting [8]) it was -14%; in experiment [3] (at 50.0 µM) it was 7.2%; in experiment [4] (setting [7]), 3%; in experiment [4] (setting [8]), 6%; in experiment [4] (at 50.0 µM), 6.75%. Also, the growth inhibition in experiment [5] (setting [7]) was -11%; in experiment [5] (setting [8]), -18%; in experiment [5] (at 50.0 µM), -27.2%; in experiment [6] (setting [7]) it was -1%; in experiment [6] (setting [8]), 10%; in experiment [6] (at 50.0 µM) it was 6.85%.
`O=C1CCCCCCC2=C1C(Sc1ccccc1)CC2` (stereo not given): the growth inhibition in experiment [1] (setting [7]) is -27%; in experiment [1] (setting [8]), 34%; in experiment [1] (at 50.0 µM), 78.8% (active); in experiment [2] (setting [7]) it was -6%; in experiment [2] (setting [8]), 25%; in experiment [2] (at 50.0 µM), 52.4%. The growth inhibition in experiment [3] (setting [7]) is -16%; in experiment [3] (setting [8]), 35%; in experiment [3] (at 50.0 µM), 75.2% (active); in experiment [4] (setting [7]), 13%; in experiment [4] (setting [8]), 28%; in experiment [4] (at 50.0 µM), 45.6%. Further, the growth inhibition in experiment [5] (setting [7]) was 3%; in experiment [5] (setting [8]), 69%; in experiment [5] (at 50.0 µM) it was 60.1%; in experiment [6] (setting [7]), -13%; in experiment [6] (setting [8]) it was 80% (active); in experiment [6] (at 50.0 µM), 54.1%.
Consider `CC1(C)OC(=O)C(=NNc2ccccc2[N+](=O)[O-])C(=O)O1`, for which the growth inhibition in experiment [1] (setting [7]) is 5%; in experiment [1] (setting [8]), 4%; in experiment [1] (at 50.0 µM), -6.9%; in experiment [2] (setting [7]), 2%; in experiment [2] (setting [8]), 19%; in experiment [2] (at 50.0 µM) it was 5.75%. Also, the growth inhibition in experiment [3] (setting [7]) is 2%; in experiment [3] (setting [8]), 16%; in experiment [3] (at 50.0 µM), 1.25%; in experiment [4] (setting [7]) it was -2%; in experiment [4] (setting [8]), 12%; in experiment [4] (at 50.0 µM), 29.4%. Also, the growth inhibition was 3% in experiment [5] (setting [7]); 21% in experiment [5] (setting [8]); 21.5% in experiment [5] (at 50.0 µM); 2% in experiment [6] (setting [7]); 7% in experiment [6] (setting [8]); 18.1% in experiment [6] (at 50.0 µM).
